Consider 40 sequences from the OligoGym collection.
Note: reference of the scale not given here.

The first assay concerns the target CTCFL. In words: pooled miR-30 sensor sort-seq; sequence = guide strand. Conditions: shRNA.
TTTGGGGACATTTTCGCCGTGT returned a sensor-assay potency score (higher = more potent) of -0.126.

For TTGAATTATGTAAAACATCTTT, the sensor-assay potency score (higher = more potent) is -0.709. Take TTGAATTTGAAACTGTGAGAAC: the sensor-assay potency score (higher = more potent) is -1.1. In turn, TTTAGAAGTTGCTTCTGTCGGA came in with a sensor-assay potency score (higher = more potent) of 0.605.

A further assay has as its target CTDSP1. Described as above. Conditions: shRNA.
The sequence TGAGCACTGAGTACACGTCGTC registered a sensor-assay potency score (higher = more potent) of -0.158. With TTGTCCAGGATGAGCACCCGCC, the sensor-assay potency score (higher = more potent) was -0.921. Same read-out and setting: the result for TAGACCTGGTGGACCACCCCAT reads -0.5. On to TCGATGACCACGCAGATCTTGT, for which the sensor-assay potency score (higher = more potent) was -1.32.

As for TACAGCATTGTCTGGATGGAAG, the sensor-assay potency score (higher = more potent) is -1.6.

In turn, TTCACTGGCTTGAAGGAGCTGT registered a sensor-assay potency score (higher = more potent) of 0.427.

TACACGTCGTCCACACGGCTGA came in with a sensor-assay potency score (higher = more potent) of -0.19. As for TTGTTCACTGGCTTGAAGGAGC, the sensor-assay potency score (higher = more potent) is -0.757. The same measure, in the same setting: to TTGGACTGGGGTCTTAGGGATG belongs -1.55; to TTTGAAGGCACTGACACGGGGC, 0.517; to TCCAGGTCGATGACCACGCAGA, -1.79. The same measure, in the same setting: to TATTGGACTGGGGTCTTAGGGA belongs -0.481.

In a further assay the target is CTHRC1. The description is as above. To be noted: shRNA.
TAGAGCACTATTTGAACGCATC: the sensor-assay potency score (higher = more potent) is -1.21.

Regarding TAGCAACATCCACTAATCCAGC, the sensor-assay potency score (higher = more potent) is -1.03. Consider TTAGAGCACTATTTGAACGCAT, for which the sensor-assay potency score (higher = more potent) was -0.079.

TAATTCAATGAACTCCATGAAC gave a sensor-assay potency score (higher = more potent) of -1.24.

TTGAATGTGAAATACCAACGCT yielded a sensor-assay potency score (higher = more potent) of -0.453.

In turn, TAAATTATAGCTTCAATGGGAA yielded a sensor-assay potency score (higher = more potent) of -0.0923. Same read-out and setting: the result for TCTTTGTAAATGTACACTCCGC reads -0.893; that for TTTGTAAATGTACACTCCGCAA, -1.33. Still for that read-out and setting: the result for ATGAACTCCATGAACACTGCTT reads 0.166; that for ATAAATTATAGCTTCAATGGGA, 0.0197.

A further assay addresses CTLA4. The assay is described as above. To be noted: shRNA.
For the sequence TGGATCAATTACATAAATCTGG, the sensor-assay potency score (higher = more potent) is -0.489. Same read-out and setting: to TTCTTTAGCATTTTGCTCAAAG belongs -0.747. TTCACTTGATTTCCACTGGAGG had a sensor-assay potency score (higher = more potent) of -0.709. The same measure, in the same setting: to ATCAATTACATAAATCTGGGTT belongs -0.149; to TTTTGCTCAAAGAAACAGCTGT, 0.613. On the same count and under the same terms, to TTTTCTTTAGCAATTACATAAA belongs -1.29.

Sequence TTGCTTTGCAGAAGACAGGGAT returned a sensor-assay potency score (higher = more potent) of 0.337. Same read-out and setting: the result for TTGCTTTTCACATTCTGGCTCT reads 0.296; that for TTGGATAGTGAGGTTCACTTGA, 0.333. As for TTGCTCAAAGAAACAGCTGTGA, the sensor-assay potency score (higher = more potent) is -0.0499.

Consider TAGCAATTACATAAATCTGGGT, for which the sensor-assay potency score (higher = more potent) was -0.226. Same read-out and setting: to TTGCAGATGTAGAGTCCCGTGT belongs -0.673; to TTAGCAATTACATAAATCTGGG, -0.222; to TTTTCTTTAGCATTTTGCTCAA, -0.539.
